# Measured values taken from PubChem BioAssay (NCI).
# The panel holds about 83,000 compounds, 20% with a hit somewhere; the sample as a whole holds those more often.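 Compound tested at a single concentration for 48 hours in 96-well plates; a percent growth value below 10 was scored as active.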 Active and inactive are the calls of the source.
# Test system: HL-60(TB) leukemia
# Assay: NCI-60 one-dose screen, 48 h (100 = growth as untreated, 0 = no growth, -100 = all killed)
# Conditions: 10 µM unless noted
row,SMILES,growth
1,N#Cc1nc(-c2ccccc2)oc1S(=O)(=O)N1CCCCC1,10.5% (inactive)
2,C=C1CC[C@@H]2[C@](C)(CO)[C@H](O)CC[C@@]2(C)[C@@H]1C/C(O)=C1\CCOC1=O,95.3% (inactive)
3,COc1ccccc1NC1=C(Cl)C(=O)c2nc(C)ccc2C1=O,-48% (active)
4,CCC(CC)N1C(=O)/C(=c2\sc3n(c2=O)NC2C(N=3)N(CC)C(=O)N2CC)c2ccccc21 (stereo not given),26.5% (inactive)
5,CCCCCc1ccc(S(=O)(=O)Nc2cc(-c3csc(NC(=O)CN4CCN(CCO)CC4)n3)ccc2OC)cc1,-40.5% (active)
6,Oc1[nH]c2ccccc2c1Nn1c(N=N/C=c2/ccc3c(c2)C=NN=3)n[nH]c1=S,139% (inactive)
7,N#Cc1cnc2ccc(-c3cnc4[nH]ncc4c3)cc2c1N1CCc2cc(F)c(Cl)cc21,1.45% (active)
8,Nc1c(C(=O)Nc2ccc(C(F)(F)F)cc2)sc2nc(-c3cnccn3)cc(-c3cccs3)c12,51.9% (inactive)
9,O=C(CSc1nc2ccccc2c(=O)n1-c1ccccc1)Nc1ccc(S(=O)(=O)Nc2nccs2)cc1,78.7% (inactive)
10,Cc1ccc(S(=O)(=O)NCCCNc2nccc(-c3[nH]c(-c4ccccc4)nc3-c3ccc(F)c(O)c3)n2)cc1,82.4% (inactive)
11,COc1ccccc1N1CCN(C2=NN=C(c3cccc(Cl)c3)c3ccccc3C2)CC1,-55.5% (active)
12,CSc1ccc(/C(=N/N=C(N)N)c2ccccc2)cc1,-17.1% (active)
13,CC(C)(C)OC(=O)N1C(=O)c2c(c3c4ccccc4[nH]c3c3ccc4ccccc4c23)C1=O,39.6% (inactive)
14,C/C(=N\NC(=O)CSc1nc2sc3c(c2c(=O)n1-c1ccccc1)CCC(C)C3)c1ccc(Cl)cc1 (stereo not given),3.75% (active)
15,COc1cc(C2=NN(C(C)=O)C(c3ccc(N4CCOCC4)cc3)C2)cc(OC)c1OC (stereo not given),105% (inactive)
16,CCNC(=O)N1CCc2cc(OC)c(OCCc3ccc(OC)cc3)cc2C1c1ccc(Cl)cc1C (stereo not given),12.2% (inactive)
17,Cc1ccc2c(n1)C(=O)C(Cl)=C(Nc1cccc(C(F)(F)F)c1)C2=O,32.3% (inactive)
18,Cc1ccc(/C(N)=N/C(N)=N/c2nc3ccccc3s2)cc1,81.6% (inactive)
19,CNCc1cccc2c1OCCCCCCC(C)(O)CC(C)(C)S(=O)(=O)c1ccc(cc1)-c1cnc(N)c(n1)C(=O)N2 (stereo not given),-44.1% (active)
20,O=C(N/N=C/c1cccs1)c1[nH]c2ccc(Br)cc2c1-c1ccccc1,-48.3% (active)

row,SMILES,growth
1,NS(=O)(=O)c1ccc(Nc2nc(SCC(=O)c3ccc(Cl)cc3)nc3c2CCCC3)cc1,59.3% (inactive)
2,CSc1ccc2c(c1)N(C(=O)/C(C#N)=C/c1c[nH]c3ccccc13)c1ccccc1S2,12.8% (inactive)
3,N#C/C(=C\c1ccc(-c2ccc(Cl)cc2Cl)o1)c1ccc(F)cc1,95.9% (inactive)
4,CN(C)CCNC(=O)c1ccc(-c2nc3ccc4[nH]ncc4c3c3c2COCC3)cc1,-32.6% (active)
5,NC(=O)c1cccc(C#CCNC[C@H]2C[C@@H](n3ccc4c(Cl)ncnc43)[C@H](O)[C@@H]2O)c1,102% (inactive)
6,Cc1cc(=O)oc2cc(OCCCOc3ccc(/C=C/C(=O)Nc4ccc(Br)cc4)cc3)ccc12,95.8% (inactive)
7,CCOC(=O)c1c(Nc2ccccc2)nn2c(-c3ccc(Cl)cc3)ccnc12,86.7% (inactive)
8,COC(=O)c1ccc(NC(=S)N2CCc3ccc([N+](=O)[O-])cc3C2)cc1O,97.7% (inactive)
9,C[C@@H]1C[C@H]2C(=O)O[C@@H](C)C(NC(=O)[C@H](Cc3cc(F)cc(F)c3)NC(=O)Nc3ccc(C4CC4)cc3F)C(=O)N3CCC[C@H]3C(=O)N3CCCC[C@H]3C(=O)N[C@@H](CO)C(=O)N2C1 (stereo not given in full),11.5% (inactive)
10,Cc1ccc(-n2cc(/C=N/NC(=O)c3nc(N)n[nH]3)c(-c3ccc(S(C)(=O)=O)cc3)n2)cc1,95.1% (inactive)
11,O=C(Cn1cc(CN2C(=O)c3ccc([N+](=O)[O-])cc3C2=O)nn1)Nc1ccccc1Br,101% (inactive)
12,C#C[C@]1(O)CC[C@H]2[C@@H]3CC=C4c5sc(Nc6cc(Cl)ccc6OC)nc5CC[C@]4(C)[C@H]3CC[C@@]21C,5.48% (active)
13,Fc1ccc2nc(-c3cnn4cccnc34)sc2c1,96.7% (inactive)
14,CCO/C=N/C1=C(C#N)C(c2ccc(F)cc2)c2sc3c(C)cccc3c2O1 (stereo not given),-22.8% (active)
15,Cc1cc(-c2ccc(Cl)cc2)n(Cc2nnc(SCC(=O)Nc3ccc(S(N)(=O)=O)cc3)n2C2CCCCC2)n1,116% (inactive)
16,N#C/C(=N\Nc1ccc(F)cc1)C(=O)Nc1cc(-c2ccccc2)nn1-c1ccccc1,3.54% (active)
17,CC1CC(=O)C2=C(C1)Nc1ccc(Br)cc1CC2c1c[nH]c2ccc(Br)cc12 (stereo not given),21.2% (inactive)
18,CC(=O)Nc1cccc(-n2cnc3cc(-c4ccc(O)cc4)ccc32)c1,6.68% (active)
19,CCN(CC)CCN1C(=O)c2c(c3c4cccnc4[nH]c3c3ccc4ccccc4c23)C1=O,56.2% (inactive)
20,COc1ccc(C2CC(c3ccc(Nc4nc(NCCO)nc(N5CCOCC5)n4)cc3)=Nc3c(N)nc(N)nc3N2)cc1 (stereo not given),90.9% (inactive)
